# In ChEMBL document CHEMBL1961873, “Compounds: GSK PKIS; Assays: Nanosyn kinase panel” (2012):
# How the values were obtained:
# [1] = system: Proto-oncogene tyrosine-protein kinase receptor Ret (Homo sapiens), P07949 [Y791F]; conditions: at 1 µM
# [2] = target: Macrophage-stimulating protein receptor (Homo sapiens) (UniProt Q04912); conditions: at 0.1 µM
# [3] = target: Macrophage-stimulating protein receptor (Homo sapiens) (UniProt Q04912); conditions: at 1 µM
# [4] = target: Proto-oncogene tyrosine-protein kinase ROS (Homo sapiens) (UniProt P08922); conditions: at 0.1 µM
# [5] = target: Proto-oncogene tyrosine-protein kinase ROS (Homo sapiens) (UniProt P08922); conditions: at 1 µM
# [6] = target: Proto-oncogene tyrosine-protein kinase Src (Homo sapiens) (UniProt P12931); conditions: at 0.1 µM
# [7] = target: Proto-oncogene tyrosine-protein kinase Src (Homo sapiens) (UniProt P12931); conditions: at 1 µM
# [8] = target: Tyrosine-protein kinase Srms (Homo sapiens) (UniProt Q9H3Y6); conditions: at 0.1 µM
# [9] = target: Tyrosine-protein kinase Srms (Homo sapiens) (UniProt Q9H3Y6); conditions: at 1 µM
# [10] = target: Tyrosine-protein kinase SYK (Homo sapiens) (UniProt P43405); conditions: at 0.1 µM
# [11] = target: Tyrosine-protein kinase SYK (Homo sapiens) (UniProt P43405); conditions: at 1 µM
# [12] = target: T1, Tyrosine-protein kinase Tec (Homo sapiens) (UniProt P42680); conditions: at 0.1 µM
# T1 sequence (whole entry): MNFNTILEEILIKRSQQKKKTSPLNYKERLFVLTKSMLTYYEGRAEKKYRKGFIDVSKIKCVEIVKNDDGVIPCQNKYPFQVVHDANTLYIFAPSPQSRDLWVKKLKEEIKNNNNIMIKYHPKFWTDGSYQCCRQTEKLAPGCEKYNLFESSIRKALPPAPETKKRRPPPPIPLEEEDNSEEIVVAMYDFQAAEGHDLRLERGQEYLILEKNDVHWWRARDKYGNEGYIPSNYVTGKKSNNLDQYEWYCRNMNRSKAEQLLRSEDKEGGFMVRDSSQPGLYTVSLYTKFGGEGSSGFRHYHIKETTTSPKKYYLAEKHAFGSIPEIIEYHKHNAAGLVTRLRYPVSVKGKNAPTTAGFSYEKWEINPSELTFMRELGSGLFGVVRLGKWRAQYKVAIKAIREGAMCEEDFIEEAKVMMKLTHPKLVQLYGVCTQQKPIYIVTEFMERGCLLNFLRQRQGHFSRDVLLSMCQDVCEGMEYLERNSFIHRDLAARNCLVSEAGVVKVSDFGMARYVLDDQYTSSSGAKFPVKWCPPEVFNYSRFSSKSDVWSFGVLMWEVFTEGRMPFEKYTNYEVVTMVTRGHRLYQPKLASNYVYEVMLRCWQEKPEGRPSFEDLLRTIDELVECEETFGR
# [13] = target: T1, Tyrosine-protein kinase Tec (Homo sapiens); conditions: at 1 µM
# [14] = target: Angiopoietin-1 receptor (Homo sapiens) (UniProt Q02763); conditions: at 0.1 µM
# [15] = target: Angiopoietin-1 receptor (Homo sapiens) (UniProt Q02763); conditions: at 1 µM
# [16] = target: T2, Non-receptor tyrosine-protein kinase TNK1 (Homo sapiens) (UniProt Q13470); conditions: at 0.1 µM
# T2 sequence (whole entry): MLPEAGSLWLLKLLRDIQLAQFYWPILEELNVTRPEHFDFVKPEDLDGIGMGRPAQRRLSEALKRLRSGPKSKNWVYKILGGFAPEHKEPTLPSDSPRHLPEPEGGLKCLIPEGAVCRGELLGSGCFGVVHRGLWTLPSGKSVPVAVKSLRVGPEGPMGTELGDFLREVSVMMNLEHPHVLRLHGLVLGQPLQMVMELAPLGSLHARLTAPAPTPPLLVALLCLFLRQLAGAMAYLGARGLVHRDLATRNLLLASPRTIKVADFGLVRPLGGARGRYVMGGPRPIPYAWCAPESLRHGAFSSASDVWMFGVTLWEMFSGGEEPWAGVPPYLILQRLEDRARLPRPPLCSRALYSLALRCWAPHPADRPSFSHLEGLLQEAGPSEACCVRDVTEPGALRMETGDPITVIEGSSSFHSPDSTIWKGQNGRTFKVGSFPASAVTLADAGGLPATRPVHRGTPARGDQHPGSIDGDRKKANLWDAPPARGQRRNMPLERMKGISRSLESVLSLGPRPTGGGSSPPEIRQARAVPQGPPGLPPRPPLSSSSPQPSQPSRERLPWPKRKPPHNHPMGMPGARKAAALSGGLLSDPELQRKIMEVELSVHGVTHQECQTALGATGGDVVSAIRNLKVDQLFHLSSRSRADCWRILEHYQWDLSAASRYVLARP
# [17] = target: T2, Non-receptor tyrosine-protein kinase TNK1 (Homo sapiens); conditions: at 1 µM
# [18] = target: Activated CDC42 kinase 1 (Homo sapiens) (UniProt Q07912); conditions: at 0.1 µM
# [19] = target: Activated CDC42 kinase 1 (Homo sapiens) (UniProt Q07912); conditions: at 1 µM
# [20] = target: High affinity nerve growth factor receptor (Homo sapiens) (UniProt P04629); conditions: at 0.1 µM;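 further: each value is a mean of replicate percent inhibition readings against TRKA kinase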
# Chain of High affinity nerve growth factor receptor (Homo sapiens) (P04629 33-796 limits assumed): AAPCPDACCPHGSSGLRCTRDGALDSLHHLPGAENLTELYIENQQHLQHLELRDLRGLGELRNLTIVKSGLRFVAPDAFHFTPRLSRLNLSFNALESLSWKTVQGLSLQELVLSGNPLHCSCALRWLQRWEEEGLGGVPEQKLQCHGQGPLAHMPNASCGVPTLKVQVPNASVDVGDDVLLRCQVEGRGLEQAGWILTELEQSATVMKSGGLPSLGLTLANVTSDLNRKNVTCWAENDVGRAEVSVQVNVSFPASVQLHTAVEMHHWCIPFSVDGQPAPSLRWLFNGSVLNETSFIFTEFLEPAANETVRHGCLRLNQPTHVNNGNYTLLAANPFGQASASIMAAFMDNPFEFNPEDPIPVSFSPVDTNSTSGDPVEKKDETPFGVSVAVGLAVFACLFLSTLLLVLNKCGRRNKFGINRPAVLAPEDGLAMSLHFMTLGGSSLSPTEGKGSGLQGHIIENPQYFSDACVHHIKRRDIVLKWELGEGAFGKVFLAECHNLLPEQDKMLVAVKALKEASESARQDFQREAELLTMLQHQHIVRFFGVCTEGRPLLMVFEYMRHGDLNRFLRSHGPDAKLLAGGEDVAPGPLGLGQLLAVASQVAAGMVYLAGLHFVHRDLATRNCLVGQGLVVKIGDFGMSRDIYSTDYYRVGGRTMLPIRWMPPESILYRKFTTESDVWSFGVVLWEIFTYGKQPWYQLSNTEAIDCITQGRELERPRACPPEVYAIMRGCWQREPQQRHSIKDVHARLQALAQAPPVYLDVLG
# Chain of Proto-oncogene tyrosine-protein kinase Src (Homo sapiens) (P12931 2-536 limits assumed): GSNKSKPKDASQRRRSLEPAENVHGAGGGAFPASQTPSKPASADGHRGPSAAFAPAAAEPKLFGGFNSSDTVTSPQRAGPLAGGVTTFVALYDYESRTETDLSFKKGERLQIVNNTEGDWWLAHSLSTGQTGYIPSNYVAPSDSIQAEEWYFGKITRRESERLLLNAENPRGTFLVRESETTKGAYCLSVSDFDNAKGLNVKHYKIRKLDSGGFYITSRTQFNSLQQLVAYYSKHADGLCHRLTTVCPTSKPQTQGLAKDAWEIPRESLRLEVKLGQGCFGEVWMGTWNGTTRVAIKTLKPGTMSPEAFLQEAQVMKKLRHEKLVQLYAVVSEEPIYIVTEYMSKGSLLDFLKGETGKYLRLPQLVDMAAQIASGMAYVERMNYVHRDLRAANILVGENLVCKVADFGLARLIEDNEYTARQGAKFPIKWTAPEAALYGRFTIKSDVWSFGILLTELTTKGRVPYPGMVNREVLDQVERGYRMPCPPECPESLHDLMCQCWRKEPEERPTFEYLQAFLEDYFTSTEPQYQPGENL
# Chain of Activated CDC42 kinase 1 (Homo sapiens) (Q07912 whole entry, looked up): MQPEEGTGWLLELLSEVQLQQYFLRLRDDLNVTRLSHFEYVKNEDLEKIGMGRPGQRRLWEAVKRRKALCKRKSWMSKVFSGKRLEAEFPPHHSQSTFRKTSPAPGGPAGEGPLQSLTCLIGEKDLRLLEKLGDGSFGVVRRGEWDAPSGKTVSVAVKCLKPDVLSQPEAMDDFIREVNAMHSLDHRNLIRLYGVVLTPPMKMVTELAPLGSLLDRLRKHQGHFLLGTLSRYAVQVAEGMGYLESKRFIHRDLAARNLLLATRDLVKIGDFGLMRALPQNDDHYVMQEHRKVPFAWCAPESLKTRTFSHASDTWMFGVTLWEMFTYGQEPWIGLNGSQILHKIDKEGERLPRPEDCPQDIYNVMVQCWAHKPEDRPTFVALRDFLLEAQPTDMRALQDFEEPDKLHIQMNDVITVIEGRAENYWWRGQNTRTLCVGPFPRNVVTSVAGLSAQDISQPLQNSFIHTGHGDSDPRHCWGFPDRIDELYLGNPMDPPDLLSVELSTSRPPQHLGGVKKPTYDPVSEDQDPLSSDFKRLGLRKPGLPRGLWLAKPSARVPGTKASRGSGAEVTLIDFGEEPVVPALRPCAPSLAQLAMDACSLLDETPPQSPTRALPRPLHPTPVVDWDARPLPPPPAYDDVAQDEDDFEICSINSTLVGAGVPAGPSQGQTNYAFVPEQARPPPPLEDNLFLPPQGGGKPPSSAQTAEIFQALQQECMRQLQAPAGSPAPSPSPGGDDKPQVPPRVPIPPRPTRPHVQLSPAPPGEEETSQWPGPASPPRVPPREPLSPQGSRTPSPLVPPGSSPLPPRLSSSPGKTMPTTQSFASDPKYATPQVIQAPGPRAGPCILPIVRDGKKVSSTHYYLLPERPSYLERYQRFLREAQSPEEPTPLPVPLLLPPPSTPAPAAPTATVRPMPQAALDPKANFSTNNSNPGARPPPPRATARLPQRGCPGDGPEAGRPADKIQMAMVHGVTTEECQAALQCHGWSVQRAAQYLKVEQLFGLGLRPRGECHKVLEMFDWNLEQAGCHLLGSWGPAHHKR
# Chain of Angiopoietin-1 receptor (Homo sapiens) (Q02763 whole entry): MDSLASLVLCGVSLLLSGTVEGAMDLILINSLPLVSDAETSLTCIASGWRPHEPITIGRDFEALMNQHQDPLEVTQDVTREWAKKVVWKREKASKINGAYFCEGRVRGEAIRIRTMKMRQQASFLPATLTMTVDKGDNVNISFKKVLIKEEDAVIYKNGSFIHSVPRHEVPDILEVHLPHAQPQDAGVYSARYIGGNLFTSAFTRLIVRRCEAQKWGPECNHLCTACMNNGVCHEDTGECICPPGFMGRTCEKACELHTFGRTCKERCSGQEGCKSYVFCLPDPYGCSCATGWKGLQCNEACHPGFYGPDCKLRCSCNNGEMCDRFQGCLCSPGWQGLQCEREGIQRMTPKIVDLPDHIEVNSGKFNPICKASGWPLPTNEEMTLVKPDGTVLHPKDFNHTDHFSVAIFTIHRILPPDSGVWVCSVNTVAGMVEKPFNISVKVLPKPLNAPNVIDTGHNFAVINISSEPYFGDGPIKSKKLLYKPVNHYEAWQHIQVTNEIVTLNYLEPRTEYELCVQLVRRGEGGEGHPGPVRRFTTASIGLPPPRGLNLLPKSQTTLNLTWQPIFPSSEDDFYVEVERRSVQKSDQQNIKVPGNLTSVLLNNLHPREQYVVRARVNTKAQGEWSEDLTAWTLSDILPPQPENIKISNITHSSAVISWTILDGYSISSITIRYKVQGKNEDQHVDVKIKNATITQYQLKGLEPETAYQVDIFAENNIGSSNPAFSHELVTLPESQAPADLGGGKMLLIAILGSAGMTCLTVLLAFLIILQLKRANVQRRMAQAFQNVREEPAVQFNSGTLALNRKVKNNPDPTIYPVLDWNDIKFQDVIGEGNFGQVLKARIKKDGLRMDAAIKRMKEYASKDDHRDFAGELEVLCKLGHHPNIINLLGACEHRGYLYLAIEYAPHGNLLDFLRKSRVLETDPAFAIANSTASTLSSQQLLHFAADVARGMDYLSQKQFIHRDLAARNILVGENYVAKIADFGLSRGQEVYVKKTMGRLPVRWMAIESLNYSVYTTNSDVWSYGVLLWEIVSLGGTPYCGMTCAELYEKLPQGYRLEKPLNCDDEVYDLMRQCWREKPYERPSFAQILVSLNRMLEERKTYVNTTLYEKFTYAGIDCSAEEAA
# Chain of Macrophage-stimulating protein receptor (Homo sapiens) (Q04912 25-304 limits assumed): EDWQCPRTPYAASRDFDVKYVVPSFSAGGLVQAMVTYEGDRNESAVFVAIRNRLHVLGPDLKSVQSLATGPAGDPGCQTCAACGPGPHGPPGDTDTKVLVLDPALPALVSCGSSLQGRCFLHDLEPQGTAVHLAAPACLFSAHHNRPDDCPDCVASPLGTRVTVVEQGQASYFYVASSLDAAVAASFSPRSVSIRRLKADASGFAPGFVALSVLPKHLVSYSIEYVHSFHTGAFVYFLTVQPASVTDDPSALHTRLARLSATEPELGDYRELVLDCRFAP
# Chain of Macrophage-stimulating protein receptor (Homo sapiens) (Q04912 310-1400 limits assumed): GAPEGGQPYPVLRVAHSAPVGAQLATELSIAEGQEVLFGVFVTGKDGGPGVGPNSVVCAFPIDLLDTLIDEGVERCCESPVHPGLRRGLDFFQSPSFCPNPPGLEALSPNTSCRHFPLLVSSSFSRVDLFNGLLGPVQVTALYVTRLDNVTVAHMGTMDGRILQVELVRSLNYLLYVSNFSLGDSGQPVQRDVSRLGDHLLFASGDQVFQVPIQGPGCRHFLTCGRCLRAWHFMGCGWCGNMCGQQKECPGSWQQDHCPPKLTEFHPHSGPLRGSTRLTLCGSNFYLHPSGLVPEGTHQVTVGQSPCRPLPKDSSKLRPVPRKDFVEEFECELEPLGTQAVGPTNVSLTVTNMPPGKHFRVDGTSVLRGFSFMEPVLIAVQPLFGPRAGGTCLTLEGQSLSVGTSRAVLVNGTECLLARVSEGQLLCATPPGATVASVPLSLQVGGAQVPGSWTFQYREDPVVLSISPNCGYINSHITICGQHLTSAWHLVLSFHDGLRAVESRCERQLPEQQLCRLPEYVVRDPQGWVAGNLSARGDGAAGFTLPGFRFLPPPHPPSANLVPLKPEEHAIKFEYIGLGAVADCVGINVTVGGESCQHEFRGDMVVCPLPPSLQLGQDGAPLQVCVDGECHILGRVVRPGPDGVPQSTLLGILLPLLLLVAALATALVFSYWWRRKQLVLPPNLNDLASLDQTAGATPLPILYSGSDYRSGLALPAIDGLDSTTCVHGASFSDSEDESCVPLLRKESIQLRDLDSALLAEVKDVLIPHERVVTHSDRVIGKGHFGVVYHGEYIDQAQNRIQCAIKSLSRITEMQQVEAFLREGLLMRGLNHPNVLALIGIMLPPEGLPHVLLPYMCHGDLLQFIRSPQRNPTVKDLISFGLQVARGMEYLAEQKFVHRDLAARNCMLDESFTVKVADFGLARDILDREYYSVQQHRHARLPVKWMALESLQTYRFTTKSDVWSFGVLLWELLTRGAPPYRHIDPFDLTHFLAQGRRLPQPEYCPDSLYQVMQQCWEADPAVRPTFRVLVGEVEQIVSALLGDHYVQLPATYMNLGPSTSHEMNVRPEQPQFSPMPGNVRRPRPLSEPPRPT
Structure (SMILES),inhibition [1] [%],inhibition [2] [%],inhibition [3] [%],inhibition [4] [%],inhibition [5] [%],inhibition [6] [%],inhibition [7] [%],inhibition [8] [%],inhibition [9] [%],inhibition [10] [%],inhibition [11] [%],inhibition [12] [%],inhibition [13] [%],inhibition [14] [%],inhibition [15] [%],inhibition [16] [%],inhibition [17] [%],inhibition [18] [%],inhibition [19] [%],inhibition [20] [%]
CS(=O)(=O)CCNCc1ccc(-c2ccc3ncnc(Nc4ccc(OCc5ccccc5)c(Br)c4)c3c2)o1,15.1,4.89,6.32,4.46,10.1,6.71,6.55,-0.64,2.32,-1.09,-5.01,-2.31,1.49,0.77,4.68,0.59,14.6,-0.17,1.61,1.4
COc1ccc2cc(-c3c(-c4ccncc4)nc(-c4ccc([S+](C)[O-])cc4C)n3C)ccc2c1 (stereo not given),28.3,3.56,4.22,2.09,6.31,2.64,3.54,1.97,6.78,-0.12,0.6,0.44,0.84,76.9,82.2,-3.02,12.5,-0.21,0.9,0.64
C[C@@H](Oc1cc(-n2cnc3ccc(OCC4CCN(C)CC4)cc32)sc1C(N)=O)c1ccccc1Cl,20.1,0.85,13.1,10.2,21.6,11.9,33.2,-3.18,-0.97,-0.18,2.34,6.45,6.29,4.83,19.8,7.13,26.1,3.05,19.8,1.86
CCc1ccc(Oc2nccc(-c3c(-c4ccc(F)cc4)ncn3C3CCNCC3)n2)cc1,8.79,3.67,2.97,6.34,6.93,10.2,10,-0.71,-0.39,0.89,2.45,6.67,4.84,3.66,4.41,1.24,0.88,1.41,2.2,4.16
Fc1ccc(-c2ncn(C3CCNCC3)c2-c2ccnc(Oc3ccc(F)c(F)c3)n2)cc1,9.54,4.15,2.54,5.19,4.41,5.82,7.25,-3.17,-3.06,-1.2,-2.3,-2.35,0.11,0.38,3.09,0.22,4.28,-0.47,-0.07,2.3
NC(=O)c1cc(-c2ccc(F)cc2)cc(-c2ccncc2)c1N,8.5,3.91,2.73,3.93,6.41,-1.61,10.9,-0.29,-1.13,-2.32,1.28,2.88,5.71,4.39,3.08,3.42,7.48,0.31,-0.36,2.33
CN1CCN(CCCNc2nc3ccc(Oc4ccc(NC(=O)Nc5cc(C(F)(F)F)ccc5F)cc4)cc3[nH]2)CC1,83.9,-2.7,5.53,5.6,9.76,4.89,3.58,2.32,0.43,0.25,0.86,0.68,5.07,9.94,53.8,-0.25,4.81,2.56,5.75,2.88
Cc1ccc(NC(=O)c2ccoc2)cc1-c1ccc(C(=O)NCC2CC2)cc1,4.03,-2.83,-3.5,0.21,-0.03,5.81,4.32,-1.74,-2.77,-1.35,-2.99,0.28,3.18,1.56,3.38,0.21,5.38,0.62,0.64,2.04
COc1cc(N2CCN(C(C)C)CC2)ccc1Nc1nc(Nc2ccc(F)cc2C(=O)NC[C@@H](O)CO)c2cc[nH]c2n1,13.9,7.42,2.76,17.8,60,3.75,9.14,-2.12,-0.49,-1.02,-2.57,1.33,1.93,2.59,6.08,14.7,60.5,3.26,9.35,3.81
C/C(Nc1ccc(S(N)(=O)=O)cc1)=C1/C(=O)Nc2ccccc21,40.3,5.82,4,3.08,8.7,-2.31,0.81,1.16,4.16,-1.12,0.6,-1.54,-2.14,0.44,2.44,-3.91,9.56,-1.14,0.65,4.48
CS(=O)(=O)CCNCc1cc(-c2cc3c(Nc4ccc(OCc5cccc(F)c5)c(Cl)c4)ncnc3s2)cs1,9.4,2.33,4,6.34,10,10.7,14.7,-2.71,-1.03,-1.05,1.7,7.25,7,8.64,10.7,1.8,6.39,1.66,5.79,2.34
O=C(Nc1n[nH]c2nc(-c3ccc(O)cc3)c(Br)cc12)C1CC1,36.3,2.95,6.19,5.89,11.1,-2.92,20.3,2.23,17,-6.1,0.18,6.51,14.4,5.98,26.2,4.45,20.4,1.69,3.9,4.06
COc1ccc(-c2ccc3c(NC(=O)C4CC4)n[nH]c3n2)cc1,9.16,6.88,2.2,2.06,3.33,7.63,4.36,-2.79,2.08,0.08,-2.02,0.87,2.47,2.75,5.88,1.34,12,0.32,1.42,-0.67
C[C@@H](Oc1cc(-n2cnc3ccc(OC4CCN(C)CC4)cc32)sc1C(N)=O)c1ccccc1Cl,22,0.07,9.84,8.31,15.5,10.3,18.7,-0.74,-2.64,-0.76,2.16,2.27,1.73,7.19,11.9,3.41,18.1,-0.17,1.13,2.29
CCS(=O)(=O)c1ccc(OC)c(Nc2ncc(-c3ccccc3Cl)o2)c1,9.6,-3.54,8.49,-1.24,4.38,4.44,23.4,2.76,3.31,-0.36,4.5,3.48,5.03,0.48,7.52,16.9,67.2,1.07,3.27,2.9
COc1cc2ncn(-c3cc(OCc4cccs4)c(C(N)=O)s3)c2cc1OC,54.5,5.86,7.33,7.93,30.5,3.31,17.6,2.39,7.35,0.21,0.32,-0.38,2.67,4.44,27.3,10.4,53.9,3.84,9.04,-0.38
O=C(NCC1CC1)c1ccc(-c2cccc(C(=O)NC3CC3)c2)cc1,24.5,4.01,0,3.69,6.33,2.23,7.22,-2.13,-0.43,-0.53,-1.45,2.57,6.01,2.21,6.47,1.89,-2.48,0.86,1.39,4.07
Fc1ccc(-c2ncn(C3CCNCC3)c2-c2ccnc(Oc3ccc(Oc4ccccc4)cc3)n2)cc1,4.3,0.16,0.94,12.1,11,10.9,15.3,-1.67,-1.36,0.87,3.37,7.61,3.11,3.79,4.32,2.72,0.92,0.73,1.8,3.4
Fc1ccc(-c2nc3n(c2-c2ccncc2)CCS3)cc1,9.79,-2.87,6.64,7.49,6.54,3.03,8.62,-2.19,-4.01,-6.2,2.02,0.9,2.31,3.17,5.76,1.24,-1.81,0.78,0.1,2.38
CCN(CC)Cc1ccc(Nc2nccc(-c3cnn4ncccc34)n2)cc1,18.2,4.89,22.4,34.5,70.5,10.3,38.2,-1.32,0.74,1.59,-0.45,0.83,3.21,3.9,12.2,5.27,32,-0.16,3.2,2.7
N#Cc1ccc(Oc2nccc(-c3c(-c4ccc(F)cc4)ncn3C3CCNCC3)n2)cc1,9.04,5.63,4.9,5,7.93,7.01,6.12,-3.21,-3.22,-0.77,-3.55,2.34,5.61,3.13,8.62,-0.15,2.6,0.82,2.05,2.46
O=C1NC(=O)C(c2cccc(Cl)c2)=C1Nc1ccc(Cl)c(C(=O)O)c1,13.8,5.57,1.47,2,0.59,8.46,8.07,0.43,0.54,1.85,-0.32,3.38,2.84,1.75,4.22,0.16,11,0.78,0.5,0.94
O=C1Nc2ccccc2/C1=C/Nc1ccc(-n2cncn2)cc1,53.2,7.27,6.25,6.51,8.39,9.95,19.2,0.3,-0.18,-1.28,-1.86,3.72,5.42,0.76,4.4,2.41,14,0.63,2.83,6.94
COc1cc2ncn(-c3cc(OCCc4ccccc4)c(C(N)=O)s3)c2cc1OC,21.3,-1.46,6.81,3.89,6.98,1.6,12.9,-2.94,-2.68,-2.02,-0.89,2.52,4.4,3.5,14.9,2.85,13.5,0.78,2.21,1.42
